Hit rate of the full screen: of about 290,000 compounds, about 570 (0.2%) were called active. Roughly 1% stayed inconclusive and do not appear here. Rule as the data show it: active = inhibition mostly above about 51% (no sharp cut-off); inconclusive = no clear call, values can overlap the other calls; inactive = mostly below about 53%. Only a selection was taken, and actives are over-represented in it overall.
Target: Voltage-dependent N-type calcium channel subunit alpha-1B (Homo sapiens) (UniProt Q00975)
Assay: disruptors of CaV2.2 binding to Mint1 – biochemical, HTRF (AID 2073)
Details: HTRF protein-protein interaction, Mint1-CaV2.2, at 20 µM, stronger effect = higher value
[1] = measured here: average of repeat tests

Chain of Voltage-dependent N-type calcium channel subunit alpha-1B (Homo sapiens) (Q00975 whole entry, looked up): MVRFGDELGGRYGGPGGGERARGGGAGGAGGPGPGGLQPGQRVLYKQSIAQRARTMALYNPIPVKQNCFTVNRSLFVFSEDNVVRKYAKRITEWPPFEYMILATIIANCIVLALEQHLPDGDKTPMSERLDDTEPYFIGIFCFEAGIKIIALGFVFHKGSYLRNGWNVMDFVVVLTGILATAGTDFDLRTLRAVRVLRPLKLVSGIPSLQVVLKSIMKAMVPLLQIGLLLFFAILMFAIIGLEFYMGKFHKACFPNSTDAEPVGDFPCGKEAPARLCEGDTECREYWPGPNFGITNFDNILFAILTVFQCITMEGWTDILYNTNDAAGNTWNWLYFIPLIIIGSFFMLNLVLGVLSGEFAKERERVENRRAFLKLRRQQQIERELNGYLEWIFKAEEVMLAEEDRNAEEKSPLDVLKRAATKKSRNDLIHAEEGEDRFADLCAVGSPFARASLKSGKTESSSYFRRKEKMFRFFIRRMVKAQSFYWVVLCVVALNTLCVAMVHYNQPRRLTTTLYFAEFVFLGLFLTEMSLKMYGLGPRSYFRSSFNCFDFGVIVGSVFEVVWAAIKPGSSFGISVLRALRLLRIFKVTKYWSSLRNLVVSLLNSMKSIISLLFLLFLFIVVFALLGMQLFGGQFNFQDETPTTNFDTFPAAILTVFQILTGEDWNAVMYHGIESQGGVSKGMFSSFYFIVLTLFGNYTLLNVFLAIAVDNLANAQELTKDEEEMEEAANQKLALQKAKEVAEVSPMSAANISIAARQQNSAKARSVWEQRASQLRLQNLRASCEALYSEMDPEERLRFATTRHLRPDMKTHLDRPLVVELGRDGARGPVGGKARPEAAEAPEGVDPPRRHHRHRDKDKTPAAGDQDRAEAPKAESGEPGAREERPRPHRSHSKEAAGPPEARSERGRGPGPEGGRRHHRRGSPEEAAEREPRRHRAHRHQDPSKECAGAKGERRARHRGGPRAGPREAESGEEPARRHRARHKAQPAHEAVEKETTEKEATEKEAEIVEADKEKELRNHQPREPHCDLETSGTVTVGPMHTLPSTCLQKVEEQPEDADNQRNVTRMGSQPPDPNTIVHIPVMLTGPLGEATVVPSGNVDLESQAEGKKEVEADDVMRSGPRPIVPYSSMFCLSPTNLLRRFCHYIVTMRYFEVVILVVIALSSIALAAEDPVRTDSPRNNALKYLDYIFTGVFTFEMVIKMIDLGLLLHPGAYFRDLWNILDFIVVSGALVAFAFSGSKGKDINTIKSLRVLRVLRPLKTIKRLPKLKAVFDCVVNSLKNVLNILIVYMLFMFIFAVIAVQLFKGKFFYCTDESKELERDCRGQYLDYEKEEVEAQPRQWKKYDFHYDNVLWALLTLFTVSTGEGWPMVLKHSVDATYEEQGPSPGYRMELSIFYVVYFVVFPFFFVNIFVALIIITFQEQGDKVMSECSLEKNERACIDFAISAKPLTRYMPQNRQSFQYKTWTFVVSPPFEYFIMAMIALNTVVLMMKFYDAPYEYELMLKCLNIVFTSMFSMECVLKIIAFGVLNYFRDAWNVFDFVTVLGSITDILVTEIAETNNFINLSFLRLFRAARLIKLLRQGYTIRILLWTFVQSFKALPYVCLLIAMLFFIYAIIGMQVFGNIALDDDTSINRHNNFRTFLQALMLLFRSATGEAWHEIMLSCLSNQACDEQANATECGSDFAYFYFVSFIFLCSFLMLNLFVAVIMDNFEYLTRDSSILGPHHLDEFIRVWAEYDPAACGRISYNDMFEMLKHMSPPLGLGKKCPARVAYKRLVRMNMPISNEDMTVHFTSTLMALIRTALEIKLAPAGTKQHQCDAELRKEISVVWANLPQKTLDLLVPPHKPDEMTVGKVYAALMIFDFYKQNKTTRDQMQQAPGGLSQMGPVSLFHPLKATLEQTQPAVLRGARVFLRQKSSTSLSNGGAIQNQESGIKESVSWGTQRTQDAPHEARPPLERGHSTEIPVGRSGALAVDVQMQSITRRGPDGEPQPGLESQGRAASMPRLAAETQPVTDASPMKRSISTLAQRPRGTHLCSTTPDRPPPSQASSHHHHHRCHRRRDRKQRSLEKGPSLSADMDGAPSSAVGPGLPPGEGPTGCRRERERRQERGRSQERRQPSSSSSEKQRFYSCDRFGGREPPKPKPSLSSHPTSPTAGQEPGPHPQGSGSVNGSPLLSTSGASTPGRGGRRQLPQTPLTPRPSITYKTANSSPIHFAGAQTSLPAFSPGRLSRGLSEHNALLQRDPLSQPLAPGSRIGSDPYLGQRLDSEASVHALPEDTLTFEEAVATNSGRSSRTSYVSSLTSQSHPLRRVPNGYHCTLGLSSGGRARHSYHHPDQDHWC

| Compound | inhibition | inhibition [1] [%] |
| --- | --- | --- |
| COc1cc(CN(C(=O)c2ccco2)C2CCS(=O)(=O)C2)cc(OC)c1OC (centres undefined) | 11.2% (inactive) |  |
| CCOC(=O)CNC(=O)c1cc(-c2ccc3c(c2)OCCO3)oc1C | 10.9% (inactive) |  |
| Nc1cc(Cl)ccc1C(=O)OCC(=O)N1CCOCC1 | 7.5% (inactive) |  |
| COc1ccc(C(=O)/C=C/C(=O)N(CC(=O)NC2CCCCC2)Cc2ccccc2)c(O)c1 | 64.1% (active) |  |
| Nc1ccc(-c2nc3ccc([N+](=O)[O-])cc3[nH]2)cc1 | 13.5% (inactive) |  |
| Fc1ccccc1Nc1nc2c(s1)CCc1ccccc1-2 | 94.8% (active) |  |
| N=C1S/C(=C\c2ccc(-c3ccccc3C(=O)O)o2)C(=O)N1c1ccc2c(c1)OCO2 | 17.7% (inactive) |  |
| CCN1C(=O)/C(=C/C=C2/Sc3ccc4ccccc4c3N2CCO)SC1=S | 74.6% (active) |  |
| CCN(CC)S(=O)(=O)c1ccc(C(=O)Nc2ccc3c(c2)OCO3)cc1 | 9.9% (inactive) |  |
| CCn1c(SCC(=O)Nc2cc(C)on2)nnc1-c1ccc(S(=O)(=O)N2CCCC2)cc1 | 0.3% (inactive) |  |
| C#CCOCCOCCOCCNc1nc(N2CCN(C(=O)C(Cc3ccc(O)cc3)n3cc(C(N)CC(C)C)nn3)CC2)nc(N2CCN(C(=O)C(Cc3cc4ccccc4[nH]3)n3cc(C(N)Cc4ccc(O)cc4)nn3)CC2)n1 (centres undefined) | 14.6% (inactive) |  |
| Cc1ccccc1C(=O)NC(C(N)=O)P(=O)(OC(C)C)OC(C)C (centres undefined) | -2.5% (inactive) |  |
| O=C(/C=C/Nc1ccccc1)c1ccccc1 | -0.7% (inactive) |  |
| Cc1[nH]n(-c2ccccc2)c(=O)c1C=Nc1ccc(S(N)(=O)=O)cc1 | 0.1% (inactive) |  |
| CCCCCCc1nc(C(N)=O)c2[nH]c(=O)n(-c3ccccc3F)c2n1 | 10.4% (inactive) |  |
| CCCCOC(=O)/C(=C/C=C/c1ccccc1)NC(=O)c1ccccc1 | 7.4% (inactive) |  |
| CCOC(=O)C1C(=O)NC(SC)=C(C#N)C1c1ccccc1F (centres undefined) | -5.1% (inactive) |  |
| CCC1(C)Cc2nc3sc(C(=O)O)c(N)c3cc2CO1 (centres undefined) | 23.8% (inactive) |  |
| COc1ccc(CNC(=O)C(C)OC(=O)c2cccn2C)cc1 (centres undefined) | -0.9% (inactive) |  |
| CC(C)n1nc(C(=O)N2CCN(S(=O)(=O)c3cccs3)CC2)c2ccccc2c1=O | -6.3% (inactive) |  |
| O=C(/C=C/c1ccco1)NCC1COc2ccccc2O1 (centres undefined) | 11% (inactive) |  |
| CSc1cccc(NC(=O)C2CCN(C(=O)c3ccccc3C)CC2)c1 | 3.1% (inactive) |  |
| CCOC(=O)c1[nH]c2ccccc2c1CCCN1C(=O)c2ccccc2C1=O | -6.7% (inactive) |  |
| NS(=O)(=O)c1ccc(N=Nc2c(O)c(C(=O)O)cc3ccccc23)cc1 | 20.5% (inactive) |  |
| COc1cc(CNc2ccc3[nH]c(=O)[nH]c3c2)cc(Cl)c1OCC(=O)NC(C)(C)C | 51.8% (active) |  |

| Compound | inhibition | inhibition [1] [%] |
| --- | --- | --- |
| Cc1ccc(NC(=O)c2cc(N3C(=O)C=CC3=O)ccc2Cl)cc1C | 59.1% (active) |  |
| COc1ccc(C(=O)N2CCCC(CO)(Cc3ccccc3C)C2)o1 (centres undefined) | 2.1% (inactive) |  |
| O=C(OCc1cc(=O)n2c(n1)sc1ccccc12)c1ccc(O)cc1 | 30.3% (inactive) |  |
| O=C1NC(=S)S/C1=C/c1ccc(N2CCOCC2)o1 | 32.5% (inactive) |  |
| O=C(Nc1ccc(N2CCOCC2)cc1Cl)C1CCN(C(=O)OCc2ccccc2)CC1 | -2.8% (inactive) |  |
| CC(C)(C)OC(=O)N/N=C/c1cc(N=Nc2ccccc2)ccc1O | 3.5% (inactive) |  |
| O=C(O)c1ccc(-c2ccc(/C=c3/sc4nc5ccccc5n4c3=O)o2)cc1Cl | 28.8% (inactive) |  |
| Nc1nc(-c2ccc([N+](=O)[O-])cc2)cs1 | 35.7% (inactive) |  |
| CC(Oc1ccc(F)cc1Br)c1nc2ccccc2c(=O)[nH]1 (centres undefined) | 10.2% (inactive) |  |
| N=C1C(c2nc3ccccc3s2)=C(O)CN1NC(=O)c1ccccc1[N+](=O)[O-] | 14.9% (inactive) |  |
| CN(C(=S)Nc1ccc(Oc2ccccc2)cc1)c1ccc(O)cc1 | 11% (inactive) |  |
| O=C(O)c1cc(NCc2cccs2)ccc1N1CCOCC1 | 9.9% (inactive) |  |
| Cc1ccc(NC2SC(=O)N(CC(=O)O)C2=O)cc1 (centres undefined) | -7.4% (inactive) |  |
| Cn1cnnc1SCC(=O)Nc1sccc1C#N | 2.2% (inactive) |  |
| COc1ccc(-c2noc(N3CCC(C(=O)Nc4ccccc4Cl)CC3)n2)cc1 | 1.9% (inactive) |  |
| Cc1ccc(/C=C/C(=O)NCC2COc3ccccc3O2)o1 (centres undefined) | 72.5% (active) |  |
| O=C(N/N=C/c1cccc([N+](=O)[O-])c1)c1cc(-c2ccc3c(c2)OCO3)n[nH]1 | 3.3% (inactive) |  |
| O=S(=O)(Cc1ccccc1)N1CCN(c2ncccn2)CC1 | 7.7% (inactive) |  |
| Cc1cccc(C=Nc2ccc3c4c(cccc24)CC3)c1O | 7.8% (inactive) |  |
| Cc1cc(C(=O)COC(=O)Cn2c(C(F)(F)F)nc3ccccc32)c(C)n1Cc1ccco1 | 1.6% (inactive) |  |
| N#CC1(C#N)[C@@H](C(=O)C23CC4CC(CC(C4)C2)C3)C12CCOCC2 | 0% (inactive) |  |
| c1ccc2c(c1)CCN(c1nc3ccccc3n3cnnc13)C2 | 3.9% (inactive) |  |
| COc1cccc(CC(Cc2nc3ccccc3[nH]2)c2nc3ccccc3[nH]2)c1 (centres undefined) | 4.4% (inactive) |  |
| O=C(NNC(=S)NC(=O)c1ccccc1)c1ccc([N+](=O)[O-])cc1 | -13% (inactive) |  |
| COc1ccc(C(=O)Nc2ccc(CN3CCOCC3)cc2)cc1Br | 3% (inactive) |  |

| Compound | inhibition | inhibition [1] [%] |
| --- | --- | --- |
| Cc1ccc(C(=O)N(CC(=O)NC2CCCC2)c2ccc3c(c2)OCCO3)s1 | -11% (inactive) |  |
| CCOC(=O)c1cc2c(=O)n3ccccc3nc2n(Cc2ccco2)c1=NC(=O)c1ccccc1OC | 10.2% (inactive) |  |
| O=S1(=O)CCC(n2nccc2-c2ccccc2)C1 (centres undefined) | -2.9% (inactive) |  |
| O=C(O)C(O)c1ccco1 (centres undefined) | 65.3% (active) |  |
| Nc1nonc1-n1nnc(C(=O)N/N=C/c2ccc(F)cc2)c1-c1cccs1 | 4.3% (inactive) |  |
| OCCN(CCO)c1ncnc2c1sc1nc(N3CCOCC3)c3c(c12)CCCC3 | 16.9% (inactive) |  |
| Cc1oc(-c2ccccc2Cl)nc1CS(=O)CC(=O)NCc1ccco1 (centres undefined) | 19.1% (inactive) |  |
| O=C(Nc1ccc(NC(=O)c2sc3ccccc3c2Cl)cc1Cl)c1ccco1 | 31.4% (inactive) |  |
| COC(=O)c1c(NC(=O)COC(=O)c2ccc(O)cc2)sc2c1CCCCC2 | 5.8% (inactive) |  |
| O=C(Nc1cccc(S(=O)(=O)NC2=NCCC2)c1)c1cc(-c2ccco2)nc2ccccc12 | 61.9% (active) |  |
| COc1ccc(N=c2ssnc2Cl)cc1 | 27.4% (inactive) |  |
| Cc1c(Cl)cccc1NC(=O)CCCN1C(=O)c2cccnc2C1=O | 3.3% (inactive) |  |
| CCCN1C(=O)/C(=C\C=C2/Sc3ccccc3N2CCO)SC1=S | 26.3% (inactive) |  |
| CC(/C=N/NC(=O)c1cc(-c2ccc(Cl)cc2)nc2ccccc12)=C\c1ccco1 | 37.8% (inactive) |  |
| CC1(C)Cc2nc3sc(C(=O)NCCCO)c(N)c3cc2CS1 | 30.6% (inactive) |  |
| COc1cccc(-c2nnc(Nc3nc4c(F)cccc4s3)o2)c1 | 43.9% (inactive) |  |
| CCOC(=O)c1c(-c2ccccc2)oc2ccc(OC(C)=O)cc12 | 7.9% (inactive) |  |
| Cc1ccc(NC(=O)CN2C(=O)S/C(=C\c3ccc(-c4cccc(C(=O)O)c4C)o3)C2=O)cc1 | 7.6% (inactive) |  |
| COc1ccc(CCNC(=O)C(CC(C)C)NC(N)=O)cc1 (centres undefined) | 4.9% (inactive) |  |
| Cc1ccccc1CN(c1ccc(C(=O)NCc2ccccn2)cc1)S(C)(=O)=O | -3.2% (inactive) |  |
| Cc1cc2ccccn2c1C(=O)c1ccc(N/N=C/c2ccc(C(=O)O)cc2)c([N+](=O)[O-])c1 | 69.4% (active) |  |
| CN1CCN(C(CC(=O)Nc2cccc(O)c2)C(=O)O)CC1 (centres undefined) | 0.5% (inactive) |  |
| O=C(Nc1ccc(NC(=O)c2sc3ccccc3c2Cl)cc1)c1ccco1 | 60.5% (active) |  |
| COC(=O)CCC(NC(=O)c1cc(-c2ccc3c(c2)OCCO3)oc1C)C(=O)OC (centres undefined) | 61.5% (active) |  |
| Cc1nn(C)c(Cl)c1CN1CCC(CO)(CC2CCCCO2)CC1 (centres undefined) | 6.5% (inactive) |  |

| Compound | inhibition | inhibition [1] [%] |
| --- | --- | --- |
| Cc1c(-c2ccnc3cc(C(=O)O)nn23)cnn1C | 49.5% (inactive) |  |
| O=C(NCCCN1CCOCC1)c1sc2cc(F)ccc2c1Cl | -0.7% (inactive) |  |
| Cc1cc(NC(=O)OC2CCCCC2)ccc1[N+](=O)[O-] | -7.7% (inactive) |  |
| CCOc1ccc(/C=N/NC(=O)CSc2n[nH]c(=O)[nH]c2=O)cc1OC | -0.5% (inactive) |  |
| COc1ccc(OC)c(C2CC(=O)N3CN(c4ccccc4F)CSC3=C2C#N)c1 (centres undefined) | 29.3% (inactive) |  |
| Cc1ccc(NC(=O)CCNS(=O)(=O)c2ccc3[nH]c(=O)oc3c2)c(C)c1 | -0.1% (inactive) |  |
| CC(NC(=O)c1cc(Br)ccc1Br)c1ccccc1 (centres undefined) | 15.9% (inactive) |  |
| CSc1nc(C)cc(-n2cc(F)c(=O)[nH]c2=O)n1 | -1.3% (inactive) |  |
| COc1ccc(-n2nc(C(=O)NCC(=O)NCCCN3CC(C)CC(C)C3)c3ccccc3c2=O)cc1 (centres undefined) | 3.3% (inactive) |  |
| CCOc1ccccc1N1CSC2=C(C#N)C(c3c(OC)ccc4ccccc34)CC(=O)N2C1 (centres undefined) | 72.9% (inactive) | 9.7 |
| O=C(NC1CCC(O)CC1)c1cc(-c2ccco2)nc2ccccc12 (centres undefined) | 51.2% (active) | 50.3 |
| O=C(CCCn1c(=S)[nH]c2ccccc2c1=O)NC1CCCC1 | -32.5% (inactive) |  |
| Cc1ncc(CO)c(/C=N/NC(=S)Nc2cccc(Cl)c2)c1O | 53.7% (active) |  |
| O=C(Nc1ccc(C2=NCCN2)cc1)c1ccc(C(=O)Nc2ccc(C3=NCCN3)cc2)c([N+](=O)[O-])c1 | 30.7% (inactive) |  |
| O=C(/C=C\c1ccco1)Nc1nc(-c2ccccc2)cs1 | 0% (inactive) |  |
| C#CCOCCOCCOCCNc1nc(N2CCN(C(=O)[C@H](Cc3cc4ccccc4[nH]3)n3cc([C@@H](N)Cc4ccc(O)cc4)nn3)CC2)nc(N2CCN(C(=O)[C@H](Cc3cc4ccccc4[nH]3)n3cc([C@@H](N)CC(C)C)nn3)CC2)n1 | 51.5% (active) |  |
| O=C1C2C3C=CC(C3)C2C(=O)N1c1ccc(-c2nc3ccccc3o2)cc1 (centres undefined) | 15.5% (inactive) |  |
| O=[N+]([O-])c1ccc(N/N=C/c2sc(N3CCOCC3)nc2-c2ccccc2)c(S(=O)(=O)Nc2ccc(Cl)cc2)c1 | 67.1% (active) |  |
| CCN(CC)c1ccc(/C=N/NC(=O)c2c(Cl)c(C)nn2C)cc1 | 10.2% (inactive) |  |
| FC(F)(F)Oc1ccc(NC(=S)NCCCN2CCOCC2)cc1 | -16.9% (inactive) |  |
| CCCOc1cccc(C(=O)O)c1 | -5.1% (inactive) |  |
| CN(C(=S)Nc1ccc(SC(F)F)cc1)c1ccc(O)cc1 | 56.1% (active) |  |

From PubChem BioAssay AID2073 (Sanford-Burnham Center for Chemical Genomics, 2009)
